Screening results from PubChem.
Most compounds without a hit are left out; they make up all but 9.4% or so of the library.
ELG1 genotox = qHTS screen for small molecules that induce genotoxicity in human embryonic kidney (HEK293T) cells expressing luciferase-tagged ELG1 | HEK293T ELG1-luciferase reporter, luminescence, 16 h | Potency, µM (series often up to 46 µM), inactives show top-dose activity change, positive = activation, hits mostly activators | actives 1.3% (n = 330,000) | AID 504466, 2011; further: % of control where 0% means no effect; nearly all actives have a fitted effect of over 60% in size
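HEK293T cells expressing luciferase-tagged ELG1 were exposed to compound or DMSO vehicle for 16 hr at 37 °C and 5% CO2. Luciferase activity was then measured with ONE-Glo after 30 min at room temperature.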
ELG1 repair inh = qHTS screen for small molecules that inhibit ELG1-dependent DNA repair in human embryonic kidney (HEK293T) cells expressing luciferase-tagged ELG1; AID 504467, 2011; Potency, µM (titrated, usually from 46.1 µM), inactives show at the highest dose activity change, negative = inhibition, usual class: inhibitors; HEK293T ELG1-luciferase reporter, luminescence, 16 h; DNA damage induced by 5-fluorouridine; actives 2.3% (n = 330,000); further: on the % scale 0 is the no-effect control and ±100 the full control effect; nearly all actives have a fitted effect of over 55% in size
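Quantitative HTS, concentration-response format. 2,000 cells/well co-treated with 5-fluorouridine and compound, 16 hr in 5% CO2 at 37 °C; ONE-Glo luminescence read after 30 min.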
Rab9 promoter act = qHTS Assay for Rab9 Promoter Activators | Huh7 Rab9 promoter-luciferase reporter, luminescence, 24 h | Potency, µM (highest dose often 9.22 µM), for inactives: top-dose activation, negative = inhibition, hits mostly activators | actives 2.8% (n = 320,000) | AID 485297, 2010; further: % of control where 0% means no effect; nearly all actives have a fitted effect of over 60% in size
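Promoter activation is measured as luciferase luminescence in Huh7 cells stably transfected with a Rab9 promoter–luciferase construct, following 24 h compound exposure at 37 °C and 10 min reagent incubation at ambient temperature.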
SMN2 splice enh = qHTS Assay for Enhancers of SMN2 Splice Variant Expression; actives 2.8% (n = 210,000); HEK293 SMN2-luciferase splicing reporter, luminescence, 30-36 h; Potency, µM (top dose mostly 46.1 µM), without a hit: at the highest dose activity change, positive = activation, hits mostly activators; further: % of control where 0% means no effect; nearly all actives have a fitted effect of over 55% in size
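HEK293 cells carry an SMN2 minigene-luciferase reporter in which exon 7 inclusion puts luciferase in frame. Cells were seeded at 2000 cells/well, attached for 10-12 hours, then exposed to compounds for 30-36 hours at 37C before ONE-Glo luminescence.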
FLuc modulator = qHTS profiling assay for firefly luciferase inhibitor/activator using purifed enzyme and Km concentrations of substrates (counterscreen for miR-21 project). purified FLuc, Km substrates, luminescence inhibition. Potency, µM (titrated, usually from 57.5 µM), inactives show at the highest dose activity change, negative = inhibition, hits mostly inhibitors. actives 6.9% (n = 360,000). AID 588342, 2011;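 further: plate controls were vehicle for no effect and reference inhibitor for full effect; nearly all actives have a fitted effect of over 55% in size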
Target sequence (P08659 whole entry, looked up): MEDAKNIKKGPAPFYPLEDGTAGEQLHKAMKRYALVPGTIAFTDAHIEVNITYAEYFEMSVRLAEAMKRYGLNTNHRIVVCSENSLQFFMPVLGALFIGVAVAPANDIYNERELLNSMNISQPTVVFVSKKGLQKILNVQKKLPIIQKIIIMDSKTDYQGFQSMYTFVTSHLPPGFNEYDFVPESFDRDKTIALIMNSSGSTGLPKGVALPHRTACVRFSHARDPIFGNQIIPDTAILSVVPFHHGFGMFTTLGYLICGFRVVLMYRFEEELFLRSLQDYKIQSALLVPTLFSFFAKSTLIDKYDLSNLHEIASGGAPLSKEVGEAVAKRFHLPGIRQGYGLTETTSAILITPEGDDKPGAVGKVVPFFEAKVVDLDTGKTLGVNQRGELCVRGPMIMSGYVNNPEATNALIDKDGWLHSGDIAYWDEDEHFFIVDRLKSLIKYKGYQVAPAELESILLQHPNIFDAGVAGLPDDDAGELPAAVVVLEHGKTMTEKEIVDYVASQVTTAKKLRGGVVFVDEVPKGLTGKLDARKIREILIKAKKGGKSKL
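Purified P. pyralis luciferase, 10 nM final, with Km-level 10 uM D-luciferin and 10 uM ATP in 50 mM Tris acetate pH 7.5, 10 mM Mg acetate, 0.01% Tween-20, 0.05% BSA; 6-point qHTS titration about 60 µM downward; luminescence read.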
NPC1 promoter act = qHTS Assay for NPC1 Promoter Activators. Huh7 NPC1 promoter luciferase reporter, 24 h. actives 2.4% (n = 320,000). Potency, µM (titrated, usually from 9.22 µM), without a hit: at the top dose activation, actives largely listed as activators; further: % of control where 0% means no effect; nearly all actives have a fitted effect of over 60% in size
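Stably transfected Huh7 (NPC1 promoter→luciferase), 1500 cells/well in Opti-MEM + 10% FBS, 2 h settle, then compound 24 h at 37 °C. Luminescence after 10 min with Amplite reagent.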
Numbers without * were called inactive; ? = inconclusive; . = not tested or not shown; ! = a repeat was not active; [ ] = remark or other dose. The call rests on the fitted dose curve; in most records, active means well fitted curve in the direction sought with a large enough effect; inconclusive means small, poorly fitted or top-dose-only effect, or another doubt; inactive means no such curve, though single readings can be large; an effect the other way counts as inactive or inconclusive. Potency means the concentration at half of the fitted maximal effect.

SMILES	ELG1 genotox	ELG1 repair inh	Rab9 promoter act	SMN2 splice enh	FLuc modulator	NPC1 promoter act
Cc1nn(-c2ccccc2)c(N2CCCC2)c1/C=N/NC(=O)c1cc(-c2cccs2)nc2ccccc12	-5%	15µM*	-6%	-8%	-2%	-3%
Cc1ccc(NC(=O)N2CCCc3ccccc32)cc1C	?	?	20%	.	21µM*	17%
COc1cc(-c2cc(C(=O)Nc3c(Cl)cc(Cl)cc3Cl)c3ccccc3n2)cc(OC)c1OC	-14%	5.2µM*	-2%	7%	0%	0%
CC(=O)CC(=O)NC(=NC1CCCCC1)Nc1nc(C)cc(C)n1	0%	10µM*	-1%	-1%	-1%	0%
C/C(=N/OCc1ccc(Br)cc1)c1ccccn1	4.6µM*	?	2.5µM*	14µM*	3µM*	4µM*
COc1ccc(N2CCN(C(=O)c3cc(-c4ccc(C)c(F)c4)on3)CC2)cc1	.	.	.	.	-9%	.
N#Cc1ccc(OCc2nnc(SCC(=O)c3ccccc3)n2-c2ccccc2)cc1	-1%	15µM*	2%	-45%	2%	-1%
O=C(Nc1cccc(Oc2ccc(C(=O)O)c(C(=O)O)c2)c1)c1ccc(-c2ccccc2)cc1	-2%	1%	-4%	.	1.7µM*	1%
O=[N+]([O-])c1cc(O)c2ncccc2c1	-10%	2.6µM*	-34%	-105%	0%	-39%
O=C(NCCc1ccc(F)cc1)c1ccncc1	11%	24%	22%	.	-3%	3%
COc1cc2nc(C3CCC3)nc(N3CCN(c4ccccc4OC)CC3)c2cc1OC	-12%	12µM*	-3%	-19%	1%	-12%
CC(C)(C)c1ccc(C(=O)Cn2nc(C(=O)O)c3ccccc3c2=O)cc1	-8%	-6%	0%	.	9.5µM*	-8%
COc1ccccc1C(=O)Nc1ccccc1C(=O)OCc1cc(=O)n2ccsc2n1	.	.	.	.	-3%	.
Cc1noc(Cn2c(=O)c3ccccc3n(CC(=O)Nc3ccc(C(C)C)cc3)c2=O)n1	.	.	.	.	-10%	.
COc1ccc(C(=O)NC(=O)NC2(C(Cl)(Cl)Cl)OCCO2)cc1	0.65µM*	?	0.25µM*	2.2µM*	0.95µM*	0.35µM*
COc1cccc(-c2cn3c(n2)sc2cc(C(=O)NC4CCCCCC4)ccc23)c1	.	.	.	.	-15%	.
Cc1ccc(CNC(=O)c2cc3c(s2)-c2ccccc2SC3)cc1	.	.	.	-53%	-6%	.
CCOc1ccc(C(=O)NC2CC(=O)N(c3ccc(C)cc3)C2)cc1OCC (stereo unspecified)	.	.	.	.	4%	.
CSc1cccc(NC(=O)CN2C(=O)COc3ccc(S(=O)(=O)N4CCC(C)CC4)cc32)c1	.	.	.	.	-4%	.
CCOC(=O)N1CCc2c(sc3c2c(=O)n(-c2ccccc2)c(=O)n3CC(=O)Nc2ccc(OC)cc2OC)C1	.	.	.	-4%	0%	.
CC1CCC/C(=N/Nc2nc3ccccc3s2)C1 (stereo unspecified)	?	?	3.5µM*	11µM*	0.85µM*	22%
Fc1ccc(-n2nnnc2-c2cnc(-c3cccs3)nc2C(F)(F)F)cc1	2%	21µM*	-16%	.	1%	-2%
COc1cc(NC(=O)c2cccc(S(=O)(=O)N3CCCCC3)c2)cc(OC)c1OC	1%	0%	.	.	.	.
O=C(CSc1nc2c(c(=O)n1-c1ccccc1)SCC2)N1CCOCC1	0%	3%	-4%	-8%	-2%	-2%
O=[N+]([O-])c1nn(-c2ccc3c(c2)OCCO3)n(O)c1=Nc1ccc(Cl)cc1	1%	?	-8%	-60%	?	-5%
SMILES	ELG1 genotox	ELG1 repair inh	Rab9 promoter act	SMN2 splice enh	FLuc modulator	NPC1 promoter act
Cc1ccc(S(=O)(=O)C2(C(=O)N3CCN(c4cc(C)ccc4C)CC3)CC2)cc1	-11%	26µM*	-2%	-36%	0%	-8%
CSc1ccccc1NC(=O)C(=O)c1c[nH]c2ccccc12	12%	?	?	?	15µM*	26%
Fc1ccc(Nc2c3c(nc4ccccc24)CCC3)cc1	-12%	?	-9%	-42%	-1%	-7%
Cc1cc(NC(=O)COC(=O)c2cccc(OCc3ccccc3)c2)no1	4%	?	20%	8%	0%	1%
Cc1onc(-c2c(F)cccc2Cl)c1C(=O)Nc1nc2ccccc2[nH]1	-8%	?	17%	28%	-17%	21%
CCc1ccc(C(=O)NNC(=O)c2cccc(N3C(=O)CCC3=O)c2)cc1	4%	28%	-2%	.	11µM*	-2%
COC(=O)c1ccccc1O	.	.	.	2%	.	.
NC=O	.	.	.	-10%	.	.
COc1ccc(S(=O)(=O)N2CCN(CC(=O)Nc3ccc(Cl)c(C(F)(F)F)c3)CC2)cc1	.	.	.	.	-11%	.
COc1cccc(NC(=O)Nc2nc(SC)ns2)c1	?	?	1.4µM*	.	6.7µM*	2.8µM*
COC(=O)C1=C(C)N(Cc2ccc(OC)cc2)C(=O)/C1=C\c1ccco1	1%	18µM*	-4%	.	2%	1%
COc1ccccc1CNC(=O)c1ccc2c(c1)CCN2S(=O)(=O)c1ccc(Cl)cc1	.	.	.	-14%	-2%	.
Cc1ccccc1-c1nnc(SCC(=O)N2CCCC2)o1	?	?	?	.	17µM*	?
COc1ccc(-c2nc(CCNC(=O)c3cccs3)cs2)cc1	?	21µM*	-5%	-71%	27µM*	1%
O=C(COCC(=O)N/N=C/c1ccc(F)cc1)N/N=C/c1ccc(F)cc1	4%	11%	2%	10%	8.5µM*	0%
O=C(Nc1ccc2c(c1)C(=O)N(CC1CCCO1)C2=O)c1ccc(Cl)c(Cl)c1 (stereo unspecified)	14%	9.2µM*	-13%	-78%	5.4µM*	-8%
